What is called inhibition is the relative decrease from the control value, in per cent.

Hit rate of the full screen: of about 370,000 compounds, about 760 (0.21%) were called active.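 Rule for the calls: active = inhibition above a per-campaign cutoff: mean of compounds within control limits plus 3 SD (cut at about 15% in these data); inactive = the rest.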 Many of the other results were omitted from the sample, so actives are more common in it than they were.

Fibrinogen beta chain (Homo sapiens), sequence (P02675 whole entry, looked up): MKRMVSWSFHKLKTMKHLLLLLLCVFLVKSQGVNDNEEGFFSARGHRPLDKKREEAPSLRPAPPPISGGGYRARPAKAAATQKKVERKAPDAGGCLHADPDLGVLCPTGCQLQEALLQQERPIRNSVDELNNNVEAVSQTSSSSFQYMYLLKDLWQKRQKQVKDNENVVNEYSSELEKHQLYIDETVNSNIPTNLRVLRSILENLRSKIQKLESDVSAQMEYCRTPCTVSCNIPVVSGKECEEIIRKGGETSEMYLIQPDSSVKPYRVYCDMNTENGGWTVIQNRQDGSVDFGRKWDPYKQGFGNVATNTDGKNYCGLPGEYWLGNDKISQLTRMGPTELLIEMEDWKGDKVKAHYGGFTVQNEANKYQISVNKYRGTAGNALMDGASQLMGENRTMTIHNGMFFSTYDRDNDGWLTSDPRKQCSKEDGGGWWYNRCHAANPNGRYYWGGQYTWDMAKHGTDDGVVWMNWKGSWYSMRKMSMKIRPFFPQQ

The test addresses Fibrinogen beta chain (Homo sapiens) (UniProt P02675). Kind of test: inhibitors of Tn6 peptide binding to fibrin DD(E), primary screen, biochemical, fluorescence polarization, human fibrin, Tn6 probe (AID 720509).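 Note: 0% = median of all compound wells on the plate and 100% = blocking peptide control.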 The conditions noted are these: Fibrin DD(E) TRITC-Tn6 fluorescence polarization displacement; at 8.3 µM; hits give high values. Background: In fluorescence polarisation assays a small probe gives low polarisation when free and higher when bound to something large.
Turning to `Cc1cc([N+](=O)[O-])nn1Cc1ccc(F)cc1`, the inhibition was -0.46% (inactive).

`CCc1ccc(NC(=O)CN2CCC(C(=O)c3ccc(OC)cc3)CC2)cc1`: the inhibition is 3.02% (inactive).

Consider `Cc1noc(C)c1CSCC(=O)Nc1ccc(Br)cc1Cl`, for which the inhibition is -5.8% (inactive).

Regarding `Cc1cc(=O)[nH]c(SCC(=O)Nc2ccc(F)cc2F)n1`, the inhibition is -5.08% (inactive).

Take `CCN(CC)CCCC(C)n1c2nc(=O)[nH]c(=O)c-2nc2cc(Cl)ccc21` (stereo not drawn): the inhibition is 0.53% (inactive).

As for `C[C@@H](C(=O)N1CCNCC1)n1cc(CCC(=O)O)nn1`, the inhibition is -0.49% (inactive).

In the case of `CCOc1cccc(-c2nnc(SCC(=O)NC3CC3)n2C)c1`, the inhibition was 6.34% (inactive).

`COc1ccc(NC(=O)c2cc([N+](=O)[O-])ccc2NC(=O)CNC2CCCCC2C)c(OC)c1` (stereo not drawn): the inhibition is -3.72% (inactive).

Take `Cc1ccc(-c2nc(C)sc2CC(=O)O)cc1`: the inhibition was 16.2% (active).

For `Cc1cc(=O)oc(C)c1C(=O)NCCN(C)Cc1ccccc1`, the inhibition was -1.95% (inactive).

Take `N#CC(=C1SC=CS1)c1nc(-c2ccccc2)cs1`: the inhibition was 4.25% (inactive).

Regarding `COc1ccc2c(c1)CC[C@@H]1[C@@H]2CC[C@]2(C)C(=O)CC[C@@H]12`, the inhibition is 5.66% (inactive).

Take `Cc1ccc(S(=O)(=O)NC2(C(F)(F)F)NC(=O)N(CCc3ccccc3)C2=O)cc1` (stereo not drawn): the inhibition was 1.91% (inactive).

With `Cn1ccc(=Nc2ccc(NC(=O)c3ccc(N=c4ccn(C)c5ccc([N+](=O)[O-])cc45)cc3)cc2)cc1`, the inhibition is -6.27% (inactive).

Consider `O=c1c2ccccc2nc2n1C(CSCc1cccc(C(F)(F)F)c1)CS2` (stereo not drawn), for which the inhibition is 2.51% (inactive).

Turning to `CCc1cccc(CC)c1NC(=O)COc1ccccc1C(=O)c1cc(C#N)c(=O)n(C2CCCCC2)c1`, the inhibition is -4.12% (inactive).

Take `Cc1noc(C)c1-c1nc(CSc2ccc(Cl)cc2)no1`: the inhibition was -2.98% (inactive).

Regarding `CC(=O)Nc1ccc(OCCC[n+]2cccc(C(=O)[O-])c2)cc1`, the inhibition is -1.3% (inactive).

`COc1ccc(CC(=O)Nc2c3c(nn2-c2cccc(Cl)c2)CS(=O)C3)cc1` (stereo not drawn): the inhibition is -10.3% (inactive).

As for `CC(=O)OC(C)C[N+](C)(C)C` (stereo not drawn), the inhibition was 3.71% (inactive).

For the compound `CC(=O)N1CCCN(C2=Nc3ccccc3Sc3ccccc32)CC1`, the inhibition was -3.1% (inactive).

Take `COC(C/C=C/C(=O)[C@@H](C)OCc1ccccc1)OC`: the inhibition is 5.15% (inactive).

Regarding `COc1ccc(S(=O)(=O)NC2(C(F)(F)F)N=C3SCCN3C2=O)cc1` (stereo not drawn), the inhibition was 3.58% (inactive).

With `COc1ccc(-n2cnnc2SCC(=O)Nc2cccc(S(N)(=O)=O)c2)cc1`, the inhibition is 11.3% (inactive).

As to `Cn1cc(-c2ccccc2)cc(C#N)c1=O`, the inhibition is -5.81% (inactive).

As for `COc1ccc(Nc2nc(-c3ccccc3)cs2)cc1`, the inhibition was 16.7% (active).

As for `CC(C)Nc1ccc(-n2nc3ccccc3[n+]2[O-])cc1`, the inhibition is -1.03% (inactive).

Consider `CC(C)c1cc(NCc2ccccn2)n2c(nc3ccccc32)c1C#N`, for which the inhibition is 5.58% (inactive).

As for `COc1cc(OC)cc(-c2c(-c3cccs3)c3cc(-c4ccc(OC)cc4F)ccc3n2C)c1`, the inhibition was 8.62% (inactive).

With `COc1cc(C(=S)N2CCOCC2)cc(OC)c1OC(=O)c1cc([N+](=O)[O-])c(C)c([N+](=O)[O-])c1`, the inhibition was -2.56% (inactive).

Take `C[C@@H]1ON(C)[C@H]2C[C@H]3c4cc(N5CCN(C)CC5)ccc4CCN3C(=O)[C@@H]12`: the inhibition was -3.94% (inactive).

In the case of `CC(=O)N/C(=C\c1ccc(F)cc1)C(=O)NC(Cc1ccccc1)C(=O)O` (stereo not drawn), the inhibition was 2.99% (inactive).

On to `CSc1ccccc1OCc1cc(C(=O)N2C[C@H]3CC[C@H]2C3)no1`, for which the inhibition was 8.52% (inactive).

As to `Cc1ccc(C(=O)Cc2nnc(C)s2)cc1`, the inhibition was -0.99% (inactive).

In the case of `COc1ccc(C(=O)OCc2cc(=O)n3ccsc3n2)cc1F`, the inhibition is -0.34% (inactive).

With `O=C(CN1CCc2ccccc2C1)Nc1cccc(S(=O)(=O)N2CCOCC2)c1`, the inhibition is 4.91% (inactive).

Turning to `COc1ccccc1N(CCOc1ccccc1)S(=O)(=O)c1ccccc1`, the inhibition was 5.19% (inactive).

For the compound `O=C(c1ccc(F)cc1)c1cn(Cc2ccc(F)cc2)c2cc3c(cc2c1=O)OCCO3`, the inhibition is -1.55% (inactive).

For `O=C(Nc1cccc(-c2nc3ccccc3[nH]2)c1)c1ccc(C(=O)Nc2cccc(-c3nc4ccccc4[nH]3)c2)cc1`, the inhibition was 19.9% (active).

Consider `O=C(CN1C(=O)CSC1=O)N1CCCC(Nc2ccc(F)cc2)C1` (stereo not drawn), for which the inhibition is -6.4% (inactive).

On to `Cc1cc(C)c2nc(N3CCC(C(=O)NCCN4CCOCC4)CC3)sc2c1`, for which the inhibition was -1.61% (inactive).

Consider `CC(C)N(c1ccccc1)c1ncnc(NCCC(=O)O)c1[N+](=O)[O-]`, for which the inhibition is 0.23% (inactive).

As for `Cc1nnsc1C(=O)NCc1c(F)cccc1Cl`, the inhibition is 2.62% (inactive).

Consider `O=[N+]([O-])c1ccccc1N/N=C1\CCc2ccccc21`, for which the inhibition is -1.87% (inactive).

Take `CCOC(=O)C1CCCN(Cc2nc(N)nc(Nc3ccc(C)cc3)n2)C1` (stereo not drawn): the inhibition is -3.73% (inactive).

Take `O=C(NNc1cc(Cl)cc(Cl)c1)c1c(F)cccc1Cl`: the inhibition was 1.43% (inactive).

`O=C(NCCCNc1ccc([N+](=O)[O-])cc1Cl)c1ccccc1F`: the inhibition was 0.76% (inactive).

`CC(=O)c1ccc(OCCCC(=O)Nc2ccc(C)c(S(=O)(=O)N3CCOCC3)c2)cc1`: the inhibition is 6.11% (inactive).

Take `Cc1ccc(-c2nc(C)sc2CC(=O)OCC(=O)Nc2c(F)cccc2F)cc1`: the inhibition was 4.3% (inactive).

In the case of `COC(=O)C(=Nc1ccccc1)/C(C(=O)C(=O)N(C)c1ccccc1)=C(\O)c1ccc(Cl)cc1`, the inhibition was -4.47% (inactive).

In the case of `C[C@H](CO)N1C[C@H](C)[C@@H](CN(C)Cc2ccc(-c3ccccc3)cc2)Oc2ccc(NC(=O)Cn3cnnn3)cc2C1=O`, the inhibition was 4.05% (inactive).

As for `CCc1ccccc1NC(=S)Nc1cc(OC)c(NC(=O)C(C)C)cc1OC`, the inhibition is 52.5% (active).

With `Cc1ccc(C)c(C(C)NC(=O)C2CCCO2)c1` (stereo not drawn), the inhibition was 0.84% (inactive).

As to `COc1ccc(-c2c(C)nn3c(N4CCC(C(=O)N5CCCCC5)CC4)cc(C)nc23)cc1OC`, the inhibition was -3.53% (inactive).

For `Cc1nc2nc3c(cn2n1)C(=O)CC(c1ccccc1)C3` (stereo not drawn), the inhibition was 4.63% (inactive).

For `COC(=O)[C@@H]1CCCN1C(=O)c1cc(COc2cccc3cccnc23)on1`, the inhibition is 7.18% (inactive).

For `COc1ccc(CNc2c(CO)cnc3c2cnn3C)cc1`, the inhibition was -2.59% (inactive).

In the case of `COc1ccc(-c2c(-c3cc(OC)cc(OC)c3)n(C)c3ccc(-c4ccn[nH]4)cc23)cc1`, the inhibition was 7.03% (inactive).

These data come from PubChem BioAssay AID720509 (The Scripps Research Institute Molecular Screening Center, 2013).
